Experiments:
Assay in all cases: DAPPL (digital affinity profiling via proximity ligation, sequencing); 10 mM Tris-HCl pH 7.5, 50 mM NaCl, 1 mM DTT, 4% glycerol, room temperature, 30 min; GST-TFs on glutathione beads, 16-mer random dsDNA library, 0.1% formaldehyde crosslink after washing; high values mean tight binding
Conditions in all cases: protein: recombinant; tags: N-terminal GST; dsDNA, one strand shown
[1] = molecular target: T1, FLI1 (Homo sapiens, UniProt Q01543 1-452)
T1 sequence: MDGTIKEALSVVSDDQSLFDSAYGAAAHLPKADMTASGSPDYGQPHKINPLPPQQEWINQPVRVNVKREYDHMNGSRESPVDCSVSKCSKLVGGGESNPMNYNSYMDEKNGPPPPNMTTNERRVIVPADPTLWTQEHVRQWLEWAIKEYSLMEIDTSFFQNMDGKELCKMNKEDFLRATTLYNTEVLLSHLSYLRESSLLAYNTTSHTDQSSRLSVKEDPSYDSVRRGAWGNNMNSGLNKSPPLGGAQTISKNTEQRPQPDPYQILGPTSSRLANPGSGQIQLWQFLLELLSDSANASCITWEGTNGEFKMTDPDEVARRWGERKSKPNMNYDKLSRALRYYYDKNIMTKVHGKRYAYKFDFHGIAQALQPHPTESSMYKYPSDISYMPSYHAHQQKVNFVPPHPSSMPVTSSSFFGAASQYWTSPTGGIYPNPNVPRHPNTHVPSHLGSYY
How it was run: (§1)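 Yeast served to express human transcription factors as GST fusions, which were then captured on glutathione beads and labelled with DNA barcodes. Pooled with a tag-only sample, they were incubated with 200 nmole of a 16-mer random double-stranded DNA library for 30 min at room temperature in Tris/NaCl/DTT/glycerol buffer, washed, crosslinked with 0.1% formaldehyde, ligated by proximity, amplified by PCR and sequenced. Dividing each hexamer's read frequency for a factor by its frequency for the tag-only sample gives the binding signal.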

[2] = molecular target: T2, ELK1 (Homo sapiens, UniProt P19419 1-428)
T2 sequence: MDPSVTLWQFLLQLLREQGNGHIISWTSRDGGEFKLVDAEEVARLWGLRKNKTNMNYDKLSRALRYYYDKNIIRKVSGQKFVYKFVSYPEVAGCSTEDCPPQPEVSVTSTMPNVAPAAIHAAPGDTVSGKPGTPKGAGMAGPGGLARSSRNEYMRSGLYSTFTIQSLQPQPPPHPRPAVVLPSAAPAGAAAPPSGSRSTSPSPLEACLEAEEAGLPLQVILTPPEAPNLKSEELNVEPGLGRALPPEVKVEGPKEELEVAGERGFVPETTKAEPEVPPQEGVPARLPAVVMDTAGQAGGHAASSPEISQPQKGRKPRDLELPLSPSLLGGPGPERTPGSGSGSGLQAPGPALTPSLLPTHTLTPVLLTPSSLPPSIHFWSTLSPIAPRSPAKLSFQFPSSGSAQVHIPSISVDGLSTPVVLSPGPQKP
How it was run: as §1

[3] = molecular target: ELF1 (Homo sapiens, UniProt P32519 1-619)
ELF1, sequence (P32519 whole entry): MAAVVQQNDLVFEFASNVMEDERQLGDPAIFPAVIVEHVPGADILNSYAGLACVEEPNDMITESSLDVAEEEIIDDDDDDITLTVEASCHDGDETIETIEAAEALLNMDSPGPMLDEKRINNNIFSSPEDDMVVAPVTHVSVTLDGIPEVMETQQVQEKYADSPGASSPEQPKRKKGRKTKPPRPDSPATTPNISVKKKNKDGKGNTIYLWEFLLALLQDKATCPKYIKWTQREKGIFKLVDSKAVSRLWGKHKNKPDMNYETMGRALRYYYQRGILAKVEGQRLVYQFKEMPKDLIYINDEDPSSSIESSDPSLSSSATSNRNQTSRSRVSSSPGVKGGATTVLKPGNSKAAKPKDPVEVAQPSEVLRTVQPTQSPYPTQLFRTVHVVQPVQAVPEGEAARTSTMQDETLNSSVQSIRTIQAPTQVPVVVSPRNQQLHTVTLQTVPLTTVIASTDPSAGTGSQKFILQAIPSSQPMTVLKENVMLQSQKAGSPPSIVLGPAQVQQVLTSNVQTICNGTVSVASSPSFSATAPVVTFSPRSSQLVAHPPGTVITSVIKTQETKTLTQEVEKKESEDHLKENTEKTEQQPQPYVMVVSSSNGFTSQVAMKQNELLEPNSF
How it was run: as §1

[4] = molecular target: T3, EHF (Homo sapiens, UniProt Q9NZC4 1-300)
T3 sequence: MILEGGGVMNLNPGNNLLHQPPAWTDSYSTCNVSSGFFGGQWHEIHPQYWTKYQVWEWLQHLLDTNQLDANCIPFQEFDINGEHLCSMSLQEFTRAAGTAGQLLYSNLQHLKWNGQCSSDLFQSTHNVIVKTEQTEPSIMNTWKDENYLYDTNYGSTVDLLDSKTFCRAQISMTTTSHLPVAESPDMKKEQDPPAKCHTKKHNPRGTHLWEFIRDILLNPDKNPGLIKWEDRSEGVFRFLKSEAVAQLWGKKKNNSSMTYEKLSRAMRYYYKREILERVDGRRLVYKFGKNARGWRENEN
How it was run: as §1

[5] = molecular target: SPI1 (Homo sapiens, UniProt P17947 1-270)
How it was run: as §1

[6] = molecular target: ELF4 (Homo sapiens, UniProt Q99607 1-663)
ELF4, sequence (Q99607 whole entry): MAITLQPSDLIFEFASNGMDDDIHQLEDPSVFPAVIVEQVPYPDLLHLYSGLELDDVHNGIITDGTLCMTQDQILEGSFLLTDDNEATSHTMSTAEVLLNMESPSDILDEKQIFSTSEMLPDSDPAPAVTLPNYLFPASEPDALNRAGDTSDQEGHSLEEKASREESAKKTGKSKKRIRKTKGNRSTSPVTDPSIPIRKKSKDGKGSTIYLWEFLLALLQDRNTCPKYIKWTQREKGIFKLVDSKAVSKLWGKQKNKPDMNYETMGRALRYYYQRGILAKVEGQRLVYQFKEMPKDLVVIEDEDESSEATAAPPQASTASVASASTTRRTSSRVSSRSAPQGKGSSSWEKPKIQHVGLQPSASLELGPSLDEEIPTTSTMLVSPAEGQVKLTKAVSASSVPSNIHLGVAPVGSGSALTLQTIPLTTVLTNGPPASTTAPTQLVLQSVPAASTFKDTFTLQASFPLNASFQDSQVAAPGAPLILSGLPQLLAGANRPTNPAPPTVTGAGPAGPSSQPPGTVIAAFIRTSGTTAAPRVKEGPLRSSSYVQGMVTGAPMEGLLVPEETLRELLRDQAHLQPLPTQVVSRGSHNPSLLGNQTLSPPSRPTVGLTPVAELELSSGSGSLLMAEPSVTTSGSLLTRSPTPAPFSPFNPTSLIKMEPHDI
How it was run: as §1

[7] = molecular target: T4, ELF3 (Homo sapiens, UniProt P78545 1-371)
T4 sequence: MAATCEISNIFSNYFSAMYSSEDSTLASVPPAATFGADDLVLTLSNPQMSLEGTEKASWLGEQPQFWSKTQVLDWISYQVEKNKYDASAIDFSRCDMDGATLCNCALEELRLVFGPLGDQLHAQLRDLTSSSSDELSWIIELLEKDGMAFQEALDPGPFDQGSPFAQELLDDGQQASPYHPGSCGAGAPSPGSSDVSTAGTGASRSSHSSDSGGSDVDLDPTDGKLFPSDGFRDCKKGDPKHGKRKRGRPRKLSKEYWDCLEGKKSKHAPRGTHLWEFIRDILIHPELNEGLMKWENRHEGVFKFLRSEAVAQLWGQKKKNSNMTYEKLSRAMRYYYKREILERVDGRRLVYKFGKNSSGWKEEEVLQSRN
How it was run: as §1

[8] = molecular target: ETV1 (Homo sapiens, UniProt P50549 1-477)
ETV1, sequence (P50549 whole entry): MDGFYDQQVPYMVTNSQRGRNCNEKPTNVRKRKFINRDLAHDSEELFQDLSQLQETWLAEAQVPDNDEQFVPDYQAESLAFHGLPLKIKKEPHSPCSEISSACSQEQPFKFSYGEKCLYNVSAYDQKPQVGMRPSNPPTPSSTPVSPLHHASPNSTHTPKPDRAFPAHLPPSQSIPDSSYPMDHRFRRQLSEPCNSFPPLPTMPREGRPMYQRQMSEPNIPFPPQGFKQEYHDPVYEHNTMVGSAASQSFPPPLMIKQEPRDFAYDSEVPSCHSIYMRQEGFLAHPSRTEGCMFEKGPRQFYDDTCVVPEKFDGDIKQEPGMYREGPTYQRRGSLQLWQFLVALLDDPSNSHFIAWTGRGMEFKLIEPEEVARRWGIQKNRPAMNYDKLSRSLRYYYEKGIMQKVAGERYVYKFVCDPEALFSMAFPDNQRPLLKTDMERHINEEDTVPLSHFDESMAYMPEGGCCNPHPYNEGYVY
How it was run: as §1

[9] = molecular target: T5, ERF (Homo sapiens, UniProt P50548 1-548)
T5 sequence: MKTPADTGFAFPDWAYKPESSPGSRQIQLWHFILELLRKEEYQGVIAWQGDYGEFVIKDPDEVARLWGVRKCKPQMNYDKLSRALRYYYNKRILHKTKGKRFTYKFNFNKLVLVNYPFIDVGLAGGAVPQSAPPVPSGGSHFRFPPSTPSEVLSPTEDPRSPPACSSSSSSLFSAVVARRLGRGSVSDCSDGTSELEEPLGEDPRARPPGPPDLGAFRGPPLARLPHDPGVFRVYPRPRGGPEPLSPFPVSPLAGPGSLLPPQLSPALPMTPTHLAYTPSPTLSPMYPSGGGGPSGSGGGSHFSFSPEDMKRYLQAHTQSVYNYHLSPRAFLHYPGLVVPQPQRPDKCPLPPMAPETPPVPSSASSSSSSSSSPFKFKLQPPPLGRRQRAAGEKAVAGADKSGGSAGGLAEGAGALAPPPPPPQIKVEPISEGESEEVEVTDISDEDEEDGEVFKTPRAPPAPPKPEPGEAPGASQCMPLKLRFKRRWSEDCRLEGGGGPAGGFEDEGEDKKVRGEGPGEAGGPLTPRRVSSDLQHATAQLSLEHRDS
How it was run: as §1

[10] = molecular target: T6, ETV7 (Homo sapiens, UniProt Q9Y603 1-341)
T6 sequence: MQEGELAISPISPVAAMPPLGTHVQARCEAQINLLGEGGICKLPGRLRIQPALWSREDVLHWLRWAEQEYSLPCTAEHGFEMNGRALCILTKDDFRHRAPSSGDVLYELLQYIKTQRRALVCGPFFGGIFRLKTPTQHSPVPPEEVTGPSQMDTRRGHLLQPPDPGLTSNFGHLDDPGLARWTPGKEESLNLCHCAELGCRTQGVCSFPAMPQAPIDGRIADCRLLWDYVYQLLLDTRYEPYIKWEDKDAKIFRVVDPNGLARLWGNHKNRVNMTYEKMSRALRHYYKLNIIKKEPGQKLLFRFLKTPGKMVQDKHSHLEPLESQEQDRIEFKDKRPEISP
How it was run: as §1

[11] = molecular target: T7, GABPA (Homo sapiens, UniProt Q06546 1-454)
T7 sequence: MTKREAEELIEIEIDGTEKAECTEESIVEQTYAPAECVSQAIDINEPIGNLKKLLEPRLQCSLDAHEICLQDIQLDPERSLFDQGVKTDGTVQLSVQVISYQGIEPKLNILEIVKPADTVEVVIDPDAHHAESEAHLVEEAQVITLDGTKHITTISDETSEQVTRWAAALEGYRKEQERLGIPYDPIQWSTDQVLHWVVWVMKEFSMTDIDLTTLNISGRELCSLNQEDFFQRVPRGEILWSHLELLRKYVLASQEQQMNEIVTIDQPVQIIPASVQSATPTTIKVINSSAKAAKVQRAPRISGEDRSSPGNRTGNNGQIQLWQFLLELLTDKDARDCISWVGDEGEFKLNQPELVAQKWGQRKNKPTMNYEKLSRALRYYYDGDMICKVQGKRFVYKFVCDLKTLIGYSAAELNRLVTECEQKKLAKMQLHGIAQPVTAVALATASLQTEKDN
How it was run: as §1

[12] = molecular target: T8, ELK3 (Homo sapiens, UniProt P41970 1-407)
T8 sequence: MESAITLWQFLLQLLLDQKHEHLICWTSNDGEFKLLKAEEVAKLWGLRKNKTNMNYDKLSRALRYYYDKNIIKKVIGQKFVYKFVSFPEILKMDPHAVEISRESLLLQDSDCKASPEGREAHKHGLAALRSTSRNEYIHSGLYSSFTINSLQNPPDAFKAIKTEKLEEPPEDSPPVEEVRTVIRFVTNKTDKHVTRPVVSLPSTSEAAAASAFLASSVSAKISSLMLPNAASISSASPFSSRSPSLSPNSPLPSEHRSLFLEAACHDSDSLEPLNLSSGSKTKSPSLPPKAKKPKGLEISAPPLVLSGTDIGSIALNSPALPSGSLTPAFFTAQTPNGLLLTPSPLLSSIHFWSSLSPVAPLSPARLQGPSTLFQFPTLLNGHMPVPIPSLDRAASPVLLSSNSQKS
How it was run: as §1

[13] = molecular target: T9, ELK4 (Homo sapiens, UniProt P28324-2 1-405)
T9 sequence: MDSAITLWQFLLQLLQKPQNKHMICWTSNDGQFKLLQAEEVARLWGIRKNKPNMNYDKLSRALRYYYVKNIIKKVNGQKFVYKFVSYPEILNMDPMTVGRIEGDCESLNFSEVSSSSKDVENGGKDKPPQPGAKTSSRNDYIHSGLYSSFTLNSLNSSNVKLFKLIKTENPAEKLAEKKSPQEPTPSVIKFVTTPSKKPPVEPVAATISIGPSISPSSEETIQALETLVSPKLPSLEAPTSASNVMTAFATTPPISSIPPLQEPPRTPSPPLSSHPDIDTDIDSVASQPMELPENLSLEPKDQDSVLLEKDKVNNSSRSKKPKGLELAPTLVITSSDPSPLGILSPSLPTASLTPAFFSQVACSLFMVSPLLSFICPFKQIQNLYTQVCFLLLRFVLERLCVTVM
How it was run: as §1

[14] = molecular target: T10, ETV3L (Homo sapiens, UniProt Q6ZN32 1-361)
T10 sequence: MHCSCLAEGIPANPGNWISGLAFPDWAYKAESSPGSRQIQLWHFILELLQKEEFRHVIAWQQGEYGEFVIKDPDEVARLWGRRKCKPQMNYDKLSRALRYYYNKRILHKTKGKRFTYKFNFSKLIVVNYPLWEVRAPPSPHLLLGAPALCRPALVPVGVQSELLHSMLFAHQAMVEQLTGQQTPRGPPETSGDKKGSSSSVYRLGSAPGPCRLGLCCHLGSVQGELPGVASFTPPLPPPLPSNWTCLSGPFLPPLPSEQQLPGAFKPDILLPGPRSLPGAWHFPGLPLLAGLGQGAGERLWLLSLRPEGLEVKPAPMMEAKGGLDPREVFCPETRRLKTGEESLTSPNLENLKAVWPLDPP
How it was run: as §1

[15] = molecular target: T11, ETV3 (Homo sapiens, UniProt P41162-2 1-143)
T11 sequence: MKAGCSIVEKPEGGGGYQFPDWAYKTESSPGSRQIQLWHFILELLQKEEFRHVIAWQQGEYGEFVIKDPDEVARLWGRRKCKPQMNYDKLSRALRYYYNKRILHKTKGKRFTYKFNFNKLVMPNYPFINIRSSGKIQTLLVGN
How it was run: as §1

Sequence	binding signal [1]	binding signal [2]	binding signal [3]	binding signal [4]	binding signal [5]	binding signal [6]	binding signal [7]	binding signal [8]	binding signal [9]	binding signal [10]	binding signal [11]	binding signal [12]	binding signal [13]	binding signal [14]	binding signal [15]
ATTGAG	1.08 fold enrichment (6-mer frequency, TF over GST control)	1.12 fold enrichment (6-mer frequency, TF over GST control)	1 fold enrichment (6-mer frequency, TF over GST control)	1.01 fold enrichment (6-mer frequency, TF over GST control)	1 fold enrichment (6-mer frequency, TF over GST control)	1.05 fold enrichment (6-mer frequency, TF over GST control)	1 fold enrichment (6-mer frequency, TF over GST control)	1.01 fold enrichment (6-mer frequency, TF over GST control)	1.02 fold enrichment (6-mer frequency, TF over GST control)	1.08 fold enrichment (6-mer frequency, TF over GST control)					
GCCGCA	1.01 fold enrichment (6-mer frequency, TF over GST control)	1.03 fold enrichment (6-mer frequency, TF over GST control)	1.04 fold enrichment (6-mer frequency, TF over GST control)	1.04 fold enrichment (6-mer frequency, TF over GST control)		1.04 fold enrichment (6-mer frequency, TF over GST control)			1.07 fold enrichment (6-mer frequency, TF over GST control)		1.02 fold enrichment (6-mer frequency, TF over GST control)	1.04 fold enrichment (6-mer frequency, TF over GST control)	1.04 fold enrichment (6-mer frequency, TF over GST control)	1.04 fold enrichment (6-mer frequency, TF over GST control)	1 fold enrichment (6-mer frequency, TF over GST control)
